Compound activity deposited in PubChem BioAssay by National Center for Advancing Translational Sciences (NCATS).
Sampled rows, rich in hits. Any-hit rate of the full collection: about 9.2%.
ELG1 genotox = qHTS screen for small molecules that induce genotoxicity in human embryonic kidney (HEK293T) cells expressing luciferase-tagged ELG1; Potency, µM (doses to about 46 µM), without a hit: top-dose activity change, positive = activation, usual class: activators; 330,000 compounds, 1.3% hits; AID 504466, 2011; HEK293T ELG1-luciferase reporter, luminescence, 16 h; further: % of control where 0% means no effect; nearly all actives have a fitted effect of over 60% in size
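Luminescence read-out: rising ELG1-luciferase signal, reflecting elevated ELG1 protein under genetic stress, flags genotoxic compounds. Cells were treated for 16 hr at 37 °C before ONE-Glo detection.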
NPC1 promoter act = qHTS Assay for NPC1 Promoter Activators. Huh7 NPC1 promoter luciferase reporter, 24 h. Potency, µM (top dose mostly 9.22 µM), for inactives: at the highest dose activation, usual class: activators. 320,000 compounds, 2.4% hits. AID 485313, 2010; further: % of control where 0% means no effect; nearly all actives have a fitted effect of over 60% in size
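Luciferase expression driven by the NPC1 promoter was measured in stably transfected Huh7 cells after a 24 h compound incubation, using a luciferase reagent and a luminescence read.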
ELG1 repair inh = qHTS screen for small molecules that inhibit ELG1-dependent DNA repair in human embryonic kidney (HEK293T) cells expressing luciferase-tagged ELG1 | Potency, µM (top dose mostly 46.1 µM), for inactives: at the highest dose activity change, negative = inhibition, actives largely listed as inhibitors | AID 504467, 2011 | 330,000 compounds, 2.3% hits | HEK293T ELG1-luciferase reporter, luminescence, 16 h; DNA damage induced by 5-fluorouridine; further: on the % scale 0 is the no-effect control and ±100 the full control effect; nearly all actives have a fitted effect of over 55% in size
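Quantitative HTS, concentration-response format. 2,000 cells/well co-treated with 5-fluorouridine and compound, 16 hr in 5% CO2 at 37 °C; ONE-Glo luminescence read after 30 min.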
FLuc modulator = qHTS profiling assay for firefly luciferase inhibitor/activator using purifed enzyme and Km concentrations of substrates (counterscreen for miR-21 project); Luciferin 4-monooxygenase (Photinus pyralis), P08659; purified FLuc, Km substrates, luminescence inhibition; Potency, µM (titrated, usually from 57.5 µM), inactives show at the top dose activity change, negative = inhibition, most hits filed as inhibitors; 360,000 compounds, 6.9% hits;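 further: plate controls were vehicle for no effect and reference inhibitor for full effect; nearly all actives have a fitted effect of over 55% in size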
Target sequence (P08659 whole entry, looked up): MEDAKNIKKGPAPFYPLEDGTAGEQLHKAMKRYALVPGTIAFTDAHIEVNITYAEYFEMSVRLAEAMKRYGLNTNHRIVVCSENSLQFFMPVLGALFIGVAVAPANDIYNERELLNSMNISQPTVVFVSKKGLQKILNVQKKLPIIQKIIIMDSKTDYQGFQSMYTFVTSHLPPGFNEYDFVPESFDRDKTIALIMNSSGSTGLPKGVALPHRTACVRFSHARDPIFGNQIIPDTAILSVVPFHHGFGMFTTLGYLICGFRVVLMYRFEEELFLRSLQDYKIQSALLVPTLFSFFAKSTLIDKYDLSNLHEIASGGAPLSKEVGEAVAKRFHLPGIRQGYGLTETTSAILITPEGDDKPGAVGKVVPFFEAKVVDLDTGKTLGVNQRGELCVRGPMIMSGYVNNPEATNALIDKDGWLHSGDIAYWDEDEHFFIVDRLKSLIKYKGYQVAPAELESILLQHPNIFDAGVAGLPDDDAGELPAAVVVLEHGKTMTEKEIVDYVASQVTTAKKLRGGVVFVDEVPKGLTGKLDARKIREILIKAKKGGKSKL
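Purified P. pyralis luciferase (10nM final) with 10uM D-luciferin and 10uM ATP (Km levels) in 50mM Tris acetate pH 7.5, 10mM Mg acetate, 0.01% Tween-20, 0.05% BSA; qHTS 6-point titration, ~60 µM downward; luminescence read.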
Rab9 prom act = qHTS Assay for Rab9 Promoter Activators; Huh7 Rab9 promoter-luciferase reporter, luminescence, 24 h; Potency, µM (series often up to 9.22 µM), without a hit: at the highest dose activation, negative = inhibition, hits mostly activators; 320,000 compounds, 2.8% hits; further: % of control where 0% means no effect; nearly all actives have a fitted effect of over 60% in size
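Cells were plated at 1500 per well in reduced-serum medium with 10% FBS and left 2 h. Compound in DMSO was then added for 24 h at 37 °C. Reporter signal was read by luminescence after 10 min with luciferase detection reagent.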
SMN2 splice up = qHTS Assay for Enhancers of SMN2 Splice Variant Expression | HEK293 SMN2-luciferase splicing reporter, luminescence, 30-36 h | Potency, µM (series often up to 46.1 µM), inactives show top-dose activity change, positive = activation, actives largely listed as activators | 210,000 compounds, 2.8% hits; further: % of control where 0% means no effect; nearly all actives have a fitted effect of over 55% in size
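HEK293 cells carry an SMN2 […]–luciferase reporter in which exon 7 inclusion puts luciferase in frame. Cells were plated 10-12 h before compound addition, then incubated 30-36 h at 37C. ONE-Glo luminescence was read; sodium butyrate at 4.5 mM final served as control.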
An asterisk follows results filed as active; u = inconclusive; x = no result given; [ ] = remark or other dose. The call rests on the fitted dose curve; in most records, active means well fitted curve in the direction sought with a large enough effect; inconclusive means small, poorly fitted or top-dose-only effect, or another doubt; inactive means no such curve, though single readings can be large; an effect the other way counts as inactive or inconclusive. Potency means the concentration at half of the fitted maximal effect.

SMILES	ELG1 genotox	NPC1 promoter act	ELG1 repair inh	FLuc modulator	Rab9 prom act	SMN2 splice up
Cc1nc(Nc2ccccc2Cl)sc1C(=O)Nc1ccccc1	7.9%	15.7%	4.9%	19µM*	-1.0%	20.5%
Nc1ncnc(NCc2ccc(F)cc2)c1[N+](=O)[O-]	-15.9%	-2.1%	8.2µM*	-0.3%	-2.5%	-14.8%
O=C(Nc1ccc(NC(=O)c2cc3ccccc3o2)cc1)c1ccccc1	x	x	x	-0.5%	x	-14.8%
COc1cc(OC)c(NC(=O)N2CCSc3ccccc32)cc1Cl	x	x	x	-19.1%	x	x
CNc1ncnc2c1ncn2[C@@H]1O[C@H](CO)[C@@H](O)[C@H]1O	16.4µM*	-2.4%[46.1 µM]	u	-1.6%	-1.4%[46.1 µM]	5.5%
C=CCc1c(C)nc(SC)nc1Nc1ccc(C(C)=O)cc1	0.1%	25.2%	7.31µM*	u	u	-8.0%
COc1ccccc1Nc1ncnc2c1cnn2-c1cccc(C)c1	1.5%	29.9%	u	13.5µM*	8.8%	12.1%
COc1ccc(N2CCN(C(=O)CSc3c4c(nc5ccc(Cl)cc35)CCCC4)CC2)cc1	x	x	x	2.4%	x	-78.4%
COCCNC(=O)Cn1cc(S(=O)(=O)Cc2ccccc2Cl)c2ccccc21	x	x	x	-1.5%	x	x
c1ccc2[nH]c(-c3ccnc4ccccc34)nc2c1	u	u	u	23.9µM*	3.55µM*	u
COc1ccc(NC(=O)COC(=O)c2cc3c(s2)CCC3)cc1	1.4%	-0.1%	11.7%	-2.1%	-2.0%	x
Cc1cc(N2CCOCC2)ccc1/C=C1\SC(=O)N(C(C)C)C1=O	u	1.41µM*	u	3.79µM*	1.41µM*	20.4%
CCn1c(=O)c(CCC(=O)N2CCN(c3ccccn3)CC2)c(C)c2c(C)nn(-c3cccc(C)c3)c21	-16.9%	-2.0%	6.51µM*	-0.9%	-5.4%	x
Clc1cccc(Cl)c1/C=C/c1ccn[nH]1	11.2%	-20.9%	-8.8%	16.9µM*	8.2%	x
Cc1cc(C)c(Cn2c(C)c(CNCCCc3ccccc3)c(C(=O)O)c2C)c(C)c1	x	x	x	-0.1%	x	24.7%
CC(C)Cn1c(CCNC(=O)c2ccco2)nc2ccccc21	7.1%	1.3%	u	u	-2.8%	x
COc1ccc(/C(C)=N/Nc2nc3ccccc3n3cnnc23)cc1OC	-0.9%	3.8%	u	10.7µM*	9.1%	x
O=C(OCC#CCSc1nnc(-c2cccc3ccccc23)s1)c1cccs1	x	1.1%	x	3.6%	-2.5%	x
CC(C(=O)NCCc1ccccc1)N1c2cccc3cccc(c23)S1(=O)=O (stereo not given)	-6.3%	-4.4%	u	-0.1%	0.0%	x
CCCOc1ccc(-c2nnc(-c3ccncc3)o2)cc1	2.06µM*	3.55µM*	u	4.78µM*	u	u
COc1ccccc1C(=O)Nc1nc2cc3c(cc2s1)OCO3	u	1.78µM*	u	0.536µM*	1.58µM*	x
Cc1cc(=O)n2nc(N3CCC(C(=O)Nc4c(C)cccc4C)CC3)sc2n1	x	x	x	-0.2%	x	19.7%
OCCN1CCN(c2ncnc3scc(-c4ccc(F)cc4)c23)CC1	-11.6%	4.3%	u	-2.2%	3.5%	x
COc1ccc(C)cc1NC(=O)C1CCN(S(=O)(=O)Cc2ccccc2)CC1	x	x	x	-1.0%	x	x
COc1cc2ccccc2cc1C(=O)N/N=C/c1ccc2c(c1)OCO2	-3.6%	-27.9%	-0.3%	u	-19.9%	x
SMILES	ELG1 genotox	NPC1 promoter act	ELG1 repair inh	FLuc modulator	Rab9 prom act	SMN2 splice up
CC(=O)OCC(=O)Nc1ccc(SC(F)F)cc1	0.2%	-2.5%	0.5%	u	4.8%	20.9%
CC(CC(=O)N(C)c1c(N)n(Cc2ccccc2)c(=O)[nH]c1=O)c1ccccc1 (stereo not given)	-1.2%	1.6%	24.7%	-1.6%	1.9%	x
Oc1ccc(/C=N/Nc2nc(-c3ccc(Cl)cc3)cc(C(F)(F)F)n2)cc1	-7.4%	1.5%	25.9µM*	26.9µM*	-3.2%	-24.1%
Cc1ccc(OCC(=O)NC(=S)Nc2ccc(S(=O)(=O)Nc3cc(C)on3)cc2)c(Br)c1	3.9%	0.1%	15.6%	1.51µM*	-4.7%	x
COc1ccc(N2CCN(C(=O)C3CCN(S(=O)(=O)c4cnc[nH]4)CC3)CC2)cc1	x	x	x	-3.1%	x	-3.0%
COc1ccc(C(=O)/C=C2\NCCc3cc(OC)c(OC)cc32)cc1OC	9.6%	8.8%	14.6µM*	u	-1.7%	x
CCSc1ncccc1-c1nc2ccccc2[nH]1	u	u	u	u	29.5%	u
CCOC(=O)c1[nH]c2cc(OC)c(OC)cc2c1NC(=O)CN1CCN(C)CC1	20.6µM*	-4.4%	-10.0%	-0.7%	-2.9%	x
O=C(Nc1nccs1)c1csc2c1CCCC2	7.5%	27.5%	u	13.5µM*	28.1%	26.2%
O=C(NC(=S)Nc1ccc2c(c1)OCCO2)c1ccc(F)cc1Cl	u	25.1%	u	13.5µM*	27.3%	12.6µM*
CCN(CC)S(=O)(=O)c1ccc2nc(NC(=O)c3ccccc3OC)sc2c1	x	x	x	0.0%	x	x
O=c1cc(N=Nc2ccc(Cl)cc2)[nH]c(=O)[nH]1	-15.6%	-28.2%	23.1µM*	-14.1%	-49.6%	x
COc1ccc(CO[C@@H]2O[C@H](CO)[C@@H](O)[C@H](O)[C@H]2NC(C)=O)cc1OC	0.2%	0.7%	10.6%	-0.8%	-8.8%	x
Cc1nc(SCC(=O)Nc2ccccc2F)[nH]c(=O)c1Cc1ccccc1	x	x	x	5.2%	x	24.2%
Cc1cc(Nc2cnc3ccccc3n2)n(-c2ccccc2)n1	-3.0%	-1.1%	-10.5%	u	-0.6%	-23.3%
COc1cccc(CNc2ccc3c(c2)nc(C)n3C)c1OC	u	u	9.1%	23.9µM*	u	x
CCC1CCCCN1CCCNC(=O)c1ccc2c(c1)sc1nc(-c3ccc(F)cc3)cn12 (stereo not given)	x	x	x	-5.5%	x	x
COc1cc(/C=N/NC(=O)c2ccc3ccccc3c2)ccc1Oc1ccc([N+](=O)[O-])cn1	-9.3%	-6.6%	16.4µM*	-8.8%	-6.4%	-33.9%
CCc1c(CN2CCN(c3cccc(C)c3C)CC2)csc1C	x	x	x	-0.9%	x	x
O=C(Nc1nc2cc3c(cc2s1)OCCO3)c1cccs1	0.411µM*	u	u	0.213µM*	0.112µM*	x
O=C(NC(=S)Nc1ccc(CN2CCOCC2)cc1)c1cc2ccccc2o1	14.6%	5.5%	u	-2.2%	18.9%	6.5%
Cc1nc2c(ccc3nc(NC(=O)C4CC4)sc32)s1	-5.6%	u	3.3%	13.5µM*	-2.6%	-50.8%
Cc1ccc(C(=O)Nc2cccc(-c3cnc4ccccc4n3)c2)cc1	1.6%	1.5%	3.9%	u	1.3%	-3.8%
